# Hits are enriched below; roughly 2.9% of the tested compounds scored in any of these assays.
# TSHR antagonist: Antagonists of the Thyroid Stimulating Hormone Receptor: HTS campaign. activity change, negative = inhibition, % at 11.5 µM. 0.2% of 330,000 active. TSHR-expressing cells, TSH-stimulated cAMP HTRF, 2 h; hits give low values. Thyrotropin receptor (Homo sapiens), P16473;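 active = activity change below a set negative limit, meaning inhibition stronger than a set level, cut at about -70% in these data; inconclusive = activity change between two set negative limits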; also: % is scaled to controls: 0 for no effect and ±100 for the full control effect
# Target sequence (P16473 whole entry, looked up): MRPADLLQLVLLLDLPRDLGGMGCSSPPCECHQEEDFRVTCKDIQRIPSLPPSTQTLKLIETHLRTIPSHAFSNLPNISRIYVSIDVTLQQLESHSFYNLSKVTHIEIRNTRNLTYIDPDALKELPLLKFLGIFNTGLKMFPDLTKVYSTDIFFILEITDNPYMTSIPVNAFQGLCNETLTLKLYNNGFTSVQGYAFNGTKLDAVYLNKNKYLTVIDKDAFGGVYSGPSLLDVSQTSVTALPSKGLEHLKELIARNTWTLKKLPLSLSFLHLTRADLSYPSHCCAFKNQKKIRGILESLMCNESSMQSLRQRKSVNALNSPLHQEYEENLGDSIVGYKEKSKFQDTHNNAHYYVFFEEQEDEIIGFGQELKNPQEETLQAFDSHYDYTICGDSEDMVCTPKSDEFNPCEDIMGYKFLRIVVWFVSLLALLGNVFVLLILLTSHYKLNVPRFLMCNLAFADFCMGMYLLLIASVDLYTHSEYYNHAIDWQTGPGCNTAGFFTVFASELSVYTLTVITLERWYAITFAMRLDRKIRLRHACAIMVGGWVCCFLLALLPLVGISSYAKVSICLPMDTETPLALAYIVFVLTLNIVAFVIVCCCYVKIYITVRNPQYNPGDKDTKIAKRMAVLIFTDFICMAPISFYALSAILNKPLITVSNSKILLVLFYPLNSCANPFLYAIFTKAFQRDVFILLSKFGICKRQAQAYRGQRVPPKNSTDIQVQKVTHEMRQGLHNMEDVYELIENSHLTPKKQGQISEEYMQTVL
#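 Freshly harvested TSHR cells receive pin-tooled compound, then EC80 TSH at 4nM final. After 2 hours at 37 deg C, antibody in lysis buffer and cAMP-d2 are added; 30 minutes at ambient temperature precede the HTRF read.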
# D3 antag: qHTS of D3 Dopamine Receptor Antagonist: qHTS; D(3) dopamine receptor (Homo sapiens), P35462; 2.5% of 360,000 active; max response, negative = inhibition, %; D3R cells, DiscoveRx beta-arrestin luminescence, antagonist mode; hits give low values; in the data active = max response below about -50%; inconclusive = no clear call, values can overlap the other calls; also: % is scaled to controls: 0 for no effect and ±100 for the full control effect
#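 Cells expressing the human receptor were seeded at 1500 cells/well, incubated overnight at 37 degrees C in 5% CO2, then exposed to library compounds with dopamine controls for 90 minutes at 37 degrees C before luminescent detection.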
# DRD3 agonist: qHTS of D3 Dopamine Receptor Agonist: qHTS; 0.58% of 410,000 active; max activation, %; D3R DiscoveRx beta-arrestin cells, luminescence, 90 min; AID 652048, 2013; D(3) dopamine receptor (Homo sapiens), P35462; in the data active = max activation above about 30%; also: 0% is about no effect
#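 Cells at 1500/well, incubated overnight, then treated with pinned compounds (dopamine as control) for 90 min at 37 degrees C. DiscoveRx reagent added for 30 - 60 minutes at room temperature; luminescence read.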
# B2AR arrestin: qHTS assay of beta-arrestin-biased ligands of beta2-adrenergic receptor. Potency, µM (top dose mostly 46.1 µM), inactives show at the highest dose activation, most hits filed as activators. beta-arrestin recruitment to beta2AR, cell-based reporter. 0.02% of 330,000 active. AID 492947, 2010. Beta-2 adrenergic receptor (Homo sapiens), P07550; active = well fitted activation curve with a large enough effect; inconclusive = small, poorly fitted or top-dose-only effect;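 also: potency is read from the fitted curve at half-maximal effect; 0% = DMSO controls and full agonism = EC100 isoproterenol or metaproterenol; nearly all actives have a fitted effect of over 65% in size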
# * hit, by the source's call; ? = inconclusive; . = not tested or not shown; ! = not confirmed by another sample.
SMILES,TSHR antagonist,D3 antag,DRD3 agonist,B2AR arrestin
Fc1ccc(NC(=S)NC2CCN(Cc3ccccc3)CC2)cc1,-2.0,-54.5*,1.5,-0.4%
COc1ccccc1CNCCSc1nnnn1C,.,.,-10.2,.
CCOC(=O)C(c1ccccc1)C(Nc1cc(C(F)(F)F)cc(C(F)(F)F)c1)c1ccccn1 (stereo not given),-4.5,-16.8,37.8*,-0.5%
CC1CCN(CC2CCN(C(=O)NCc3ccccc3)CC2)CC1,.,.,-12.9,.
OCC(O)C1OC(c2ccco2)OC(CO)C1O (stereo not given),.,4.1,5.7,.
O=C1CSC2(C(=O)N(Cc3ccccc3F)c3ccccc32)N1c1cccc(C(F)(F)F)c1 (stereo not given),.,.,-15.7,.
CCC(NC(C)C)C(O)c1ccc(O)c(O)c1 (stereo not given),-17.0,30.1,34.0*!,3.16µM*
CC(=O)Nc1cc[n+](C(C)C(=O)c2ccc(Br)cc2)cc1 (stereo not given),4.2,-84.0*,-16.1,0.1%
CCCS(=O)(=O)N1CC(=O)N(c2ccccc2F)C(C)(C(=O)NC2CCCCCC2)C1 (stereo not given),.,.,-1.0,.
C=CCOc1cccn2c(N(C=O)Cc3ccccc3)c(CC)nc12,.,28.6,6.2,.
O=C1C=C(c2cccc(OCc3ccccc3)c2)C[C@@H](c2ccc3c(c2)OCO3)C1,25.0,-10.7,34.8*,0.2%
O=C(c1ccccc1)N1CCN(Cc2ccccc2Br)CC1,-14.3,-62.4*,0.5,-0.1%
Cc1ccc(S(=O)(=O)N2CCN(Cc3noc(CCC(=O)N4CCCCC4)n3)CC2)c(C)c1,.,.,-4.3,.
Nc1ncnc2c1ncn2[C@@H]1O[C@H](CNCc2ccc(-c3cc(C(F)(F)F)ccc3Cl)o2)[C@@H](O)[C@H]1O,15.1,-75.8*,-74.7,-0.2%
COc1ccccc1CNC(=O)c1ccc2c(c1)sc1nc(-c3ccc(F)cc3)cn12,.,.,-2.3,.
COc1ccc(C(CNC(=O)C(CCSC)NC(=O)c2ccccc2Cl)N2CCCCC2)cc1 (stereo not given),9.8,-59.1*,-22.6,-1.4%
Cc1ccc(C)c(NC(=O)CCCn2nc(C)c3sc4ccccc4c3c2=O)c1,.,.,-3.5,.
Cc1cc(C(=O)COC(=O)c2ccc[nH]c2=O)c(C)n1C1CC1,-3.9,8.1,32.9*,-1.0%
O=C(NCCN1CCC(n2c(=O)[nH]c3ccccc32)CC1)c1ccc(Cl)cc1,.,-50.7*,-15.3,.
COc1ccc(CN2C(=O)C(O)(CC(=O)c3ccc4c(c3)OCO4)c3ccccc32)cc1OC (stereo not given),17.8,3.5,35.6*,-0.1%
CN1C/C(=C/c2ccccc2[N+](=O)[O-])C(=O)/C(=C\c2ccccc2[N+](=O)[O-])C1,.,-90.4*,-27.3,.
Cc1c(C(=O)NC2CCS(=O)(=O)C2)oc2ccccc12 (stereo not given),25.0,-3.7,46.8*,-0.5%
COCCCNC(=S)N/N=C/c1ccc(O)cc1,-0.3,-29.4,8.2,-0.5%
CCOC(=O)c1c(C)c(-c2ccccc2)n(CC(=O)Nc2cccc(F)c2)c1C,.,.,6.8,.
CCOC(=O)C(=Cc1ccc(-n2ccnc2)cc1)C(=O)OCC,5.7,-55.6*,-1.7,0.0%
SMILES,TSHR antagonist,D3 antag,DRD3 agonist,B2AR arrestin
Cc1ccccc1NC(NC(=O)OCCn1c([N+](=O)[O-])cnc1C)C(Cl)(Cl)Cl (stereo not given),37.0,-63.0*,-5.3,-0.6%
O=c1c2ccc([N+](=O)[O-])cc2ncn1CCOc1cccc(Br)c1,-18.7,65.1,32.4*,0.0%
CCN(CC)C(=O)c1ccc2c(c1)N(Cc1c(F)cccc1Cl)C(=O)c1ccccc1S2,.,.,6.1,.
Cc1ccc2oc(=O)c3cnn(CC(=O)N(C)c4ccc(F)cc4)c3c2c1,.,.,-8.4,.
CCCn1cc(CN2CCCC(C(=O)c3ccc4c(c3)OCO4)C2)c(C)n1 (stereo not given),-2.7,-53.5*,-21.1,0.3%
CCOC(=O)c1ccc(NC(=O)CC2C(=O)N(c3cccc(OC)c3)C(=O)N2Cc2ccc(OC)cc2)cc1 (stereo not given),.,.,1.3,.
C[C@@H]1CN([C@H](C)CO)C(=O)CCCn2cc(nn2)CO[C@H]1CN(C)C(=O)Nc1ccc(C(C)(C)C)cc1,.,-100.2*,-13.6,.
Cc1cc(C)cc(-n2ccnc2SCC(=O)Nc2ccc3c(c2)OCO3)c1,.,.,-10.8,.
c1cncc(-c2nc(N3CCCCCC3)c3ccccc3n2)c1,17.9,-0.9,-0.3,0.3%
CC1(Cc2cccc(C(N)=O)c2)C(=O)Nc2c(Cl)cccc21 (stereo not given),.,27.5,7.1,.
Cc1ccc(S(=O)(=O)c2cn(CC(=O)Nc3ccc4c(c3)OCO4)c3ccccc3c2=O)cc1C,.,.,-0.8,.
COc1ccc(C(=O)NC2CC3CCCC(C2)N3CC(C)C)cc1 (stereo not given),-4.1,1.6,-6.5,-1.5%
C=C1C(=O)[C@]23C[C@H]1CCC2[C@@]1(C)C(C[C@@H]3O)[C@](C)(C(=O)OC)CC[C@@H]1O (stereo not given in full),.,-66.6*,-12.5,.
Cc1ccc(OCCOCCNC(C)C)c(Br)c1,4.4,-74.7*,-3.3,-2.0%
CC(C)C[C@H]1CNC(=S)N1CC1CCN(CC2CCCC2)CC1,.,?,-45.0,.
Cc1ccccc1C(=O)NC1CCN(Cc2ccccc2)CC1,8.8,-16.2,-17.3,-0.4%
S=C(Nc1ccc(Cl)c(Cl)c1)NC1CCN(Cc2ccccc2)CC1,-9.4,-55.1*,-7.4,-0.9%
O=C(CCS(=O)(=O)c1nc(-c2ccc3c(c2)OCO3)cc(C(F)(F)F)n1)Nc1ccccc1C(F)(F)F,.,.,-15.3,.
Cc1ccc(CN2CCN(Cc3ccc4c(c3)OCCO4)CC2CCO)cc1 (stereo not given),4.8,-55.1*,-20.0,6.7%
CCc1ccc2oc(-c3cccc(NC(=O)c4ccc(-c5cccc([N+](=O)[O-])c5)o4)c3)nc2c1,.,.,11.1,.
Cc1ccc(C)c(N2CCN(CCCNC(=O)CCn3c(=O)c4cccn4c4cccnc43)CC2)c1,0.7,?,-7.8,-0.2%
Cc1cc(C(=O)Nc2ccc3c(c2)OCCO3)ccc1[N+](=O)[O-],3.3,-62.5*,-11.0,2.2%
Cc1ccc(C(=O)CC(=O)c2cc(Cl)ccc2O)cc1,5.4,-9.3,3.5,-0.2%
CCOC(=O)c1cnc2cc(C(F)(F)F)ccc2c1N1CCN(c2cccc(Cl)c2)CC1,.,.,-5.2,.
CCOC(=O)c1c(C)nc2c(c1-c1cc(OC)ccc1OC)C(=O)c1ccccc1-2,7.5,7.8,0.9,-0.1%
COC(=O)c1ccc(C2c3[nH]c4ccccc4c3C[C@H]3C(=O)N(C4CCN(Cc5ccccc5)CC4)CC(=O)N23)cc1 (stereo not given in full),0.4,-61.2*,-21.5,0.1%
COc1cccc(-n2cc(C(=O)Oc3cccc(C(F)(F)F)c3)c3ccccc3c2=O)c1,.,.,3.8,.
Cc1ccc(NC(=O)NCC2CCN(Cc3cccc(Cl)c3)CC2)cc1Cl,4.1,-50.7*,-23.8,-0.1%
